Structures are written as SMILES. In all, about 150,000 compounds went through this assay and about 180 (0.12%) were called active. Inconclusive results (about 6%) are left out. Shown is part of a subset that was picked to be rich in actives. A call without a number means that no potency is given here. Values without a mark were called inactive. Calls follow the shape of the dose curve; as a rule, active = well fitted cell-killing curve with a large enough effect; inconclusive = small, poorly fitted or top-dose-only effect, or effect the other way; inactive = flat fitted curve, though single readings scatter.
Potency is read from the fitted curve at half-maximal effect.

This assay in a line: GF-AFC viability counterscreen for inhibitors of alpha-synuclein gene (SNCA) expression. Also: nearly all actives have a fitted effect of over 30% in size. The note with it: HEK-293-SNCA-luc viability, GF-AFC fluorescence, 24 h; series mostly up to 57.1 µM. From the text: Assay Submitter (PI): Daniel R. Scoles Ph.D.
Department of Neurology, University of Utah, Salt Lake City, Utah
Accumulation of alpha-synuclein is a main underlying pathological feature of Parkinson's disease (PD) and alpha-synucleinopathies, for which lowering expression of the alpha-synuclein gene (SNCA) is a potential therapeutic avenue. Using a cell-based luciferase reporter of SNCA expression we performed a quantitative high throughput screen (qHTS) of 155,885 compounds in dose response. The screening assay was generated using genome editing to insert the luciferase gene downstream and in frame of the SNCA gene in HEK-293 cells (1). A viability counterscreen using GF-AFC was used to eliminate cytotoxic and false positive compounds. After in silico analysis (clustering, removal of frequent hitter nuisance chemotypes), inhibitor compounds from the primary screen were selected for follow up and re-tested at 11-doses in the SNCA-luc cells (luciferase and GF-AFC confirmation), and in CMV-luc expressing cell line to flag general transcriptional repressors.
Described herein are the results of the GF-AFC viability counterscreen for SNCA inhibitors; inactivity (no decrease in fluorescence signal, not cytotoxic) is the desired output for this assay.
1. Dansithong, W., Paul, S., Scoles, D. R., Pulst, S. M., and Huynh, D. P. (2015) Generation of SNCA Cell Models Using Zinc Finger Nuclease (ZFN) Technology for Efficient High-Throughput Drug Screening. PLoS ONE 10, e0136930.
SEQUENCE No. (e.g., 1, 2, 3, etc.); […] (e.g., Cells, Incubation, Reagent, etc.); VALUE; DESCRIPTION
1; Cells; 4 uL; Dispense 1500 HEK-293-SNCA-luc cells/well into Greiner 1536-well white / solid bottom tissue culture treated plate. The plate was covered with metal lids with gas-exchange holes.
2; Incubate; 24 hours; Incubate at 37C, 5% CO2, 95% RH.
3; Compounds; 23 nL; Compounds and controls were transferred via a Kalypsys Pin Tool (Wako USA) equipped with a 1536-slotted pin array. The plate was covered with metal lids with gas-exchange holes.
4; Incubate; 24 hours; Incubate at 37C, 5% CO2, 95% RH.
5; Dispense; 1 uL; Dispense Gly-Phe-7-amino-4-trifluoromethylcoumarin (GF-AFC, prepared at 125 uM in PBS) was added. The plate was covered with metal lids with gas-exchange holes.
6; Incubate; 30 min; Incubate at 37C, 5% CO2.
7; Detector; Fluorescence; Measure fluorescence with ViewLux microplate reader (PerkinElmer) equipped with 405/10 excitation and 540/25 emission filters.
8; Dispense; 3 uL; Dispense ONE-Glo ([…]) lucifase detection reagent was added to each well. Plates were covered with metal lids with gas-exchange holes.
9; Incubate; 15 min; Incubate at room temperature.
10; Detector; Luminescence; Measure luminescence with ViewLux microplate reader (PerkinElmer) equipped with clear filters.
NOTES (numbers refer to sequence above)
1; HEK-293-SNCA-luc were cultured and suspended in phenol-red free DMEM (4.5 g/L glucose, 25 mM HEPES, cat #21063 (Thermo)).
3; Compounds were added to the assay plate in an 11-point intra plate dose response, 1:3 titration in DMSO with a final concentration range of […]. Vehicle-only plates, with DMSO being pin-transferred to every well, were inserted at the beginning of screening runs to confirm expected assay performance. Activity was normalized to wells containing medium only (-100% activity, full inhibition) and SNCA-luc cells treated with DMSO vehicle control (0% activity), contained on the same plate as test samples.
10; Signals were analyzed, and dose-response curves were fit using the Hill equation. Compounds in curve classes -1.1, -1.2, -2.1, -2.2 in the SNCA-luc assay were considered active. Compounds were eliminated from further consideration if also active (curve class -1.1, -1.2, -1.3, -1.4, -2.1, -2.2, -2.3, -2.4) in the GF-AFC cytotoxicity assay.
A general note: Counterscreens check selectivity or assay interference.
Consider `CCc1ccc(NC(=O)Cn2ccn3nc4c(c3c2=O)CCCC4)cc1`, for which the Potency result is “inactive”.

As to `O=C1NCCCCCN(S(=O)(=O)c2ccc3c(c2)CCC3)[C@H]2CCCC[C@@H]12`, the Potency result was “inactive”. Regarding `CN(C)C[C@@H]1CN(S(C)(=O)=O)C[C@H]1NC(=O)c1nn(C)c2ccccc12`, the Potency entry was “inactive”.

Take `COC(=O)[C@@H]1Cc2c([nH]c3ccccc23)[C@H]2C[C@@H](NCCN3CCOCC3)C[C@@H](c3ccccc3F)N21`: the Potency was 28.2 µM (active). For `O=C(NCc1ccccc1F)c1nc2cccnc2n(C2CC2)c1=O`, the activity change, negative = cytotoxicity is -13.2% [at 87.6 µM]. For the compound `COc1cccc(CNC(=O)c2cn3cc(-c4ccc(C)cc4)sc3n2)c1`, the Potency result is “inactive”.

In the case of `COC(=O)[C@@H]1Cc2c([nH]c3ccccc23)[C@H]2C[C@H](NCCNC(C)=O)C[C@@H](c3ccc(C)cc3)N21`, the Potency result was “inactive”.

As for `CC1=C[C@@H](CN2CCC(O)CC2)[C@H](C(C)C)C[C@H]1Cc1nnc(-c2ccccc2F)o1`, the Potency entry was “inactive”. Turning to `O=C1CCC2(CCN(Cc3ccc4[nH]ccc4c3)CC2)CN1CCc1ccccc1`, the Potency result was “inactive”. In the case of `COc1ccc(CC(=O)N2CC[C@@H](CC(=O)O)[C@@H](CCN3CCNCC3)C2)cc1`, the Potency result is “inactive”.

In the case of `COc1ccc(CNC[C@H]2O[C@H](Cc3cc(-c4ccc(OC)cc4)on3)CC[C@@H]2O)cc1`, the Potency entry is “inactive”.

`O=C1NC2(CCN(C(=O)c3ccccc3)C2)COc2ccccc21` (configuration not stated): the Potency result was “inactive”. Consider `CCCCS(=O)(=O)c1oc(-c2cccs2)nc1S(=O)(=O)c1ccccc1`, for which the Potency was 12.6 µM (active). Take `Cc1ccc(NC(=O)Cn2ccn3nc4c(c3c2=O)CCCCC4)cc1`: the Potency entry is “inactive”. Take `O=C(NCc1cccnc1)c1cn2cc(-c3cccc(C(F)(F)F)c3)sc2n1`: the Potency entry is “inactive”.

As for `CN(Cc1cccnc1)C1CN(C(=O)Nc2ccccc2F)C1`, the Potency result is “inactive”. Same read-out and setting: under `Cc1cccnc1CN1CCN(C(=O)Cn2nnnc2CN2CCCC2)CC1` stands “inactive”; under `CC1=C[C@@H](CNS(C)(=O)=O)[C@H](C(C)C)C[C@H]1Cc1nnc(-c2ccncc2)o1`, “inactive”; under `COc1ccc(S(=O)(=O)N2C[C@@H]3C[C@H](C2)c2c(NC(=O)C4CCCCC4)ccc(=O)n2C3)cc1`, “inactive”. Still for that read-out and setting: under `FC(F)(F)c1cccc(C2=NOC3(CCCN(Cc4ccccn4)C3)C2)c1` (configuration not stated) stands “inactive”. As for `CC(C)c1ccc(S(=O)(=O)N2CCc3nn(C)c(=O)n3CC2)cc1`, the Potency entry is “inactive”. Regarding `O=C(c1cccc(C(F)(F)F)c1)N1C[C@@H](CO)[C@H](c2ccccn2)C1`, the Potency result is “inactive”. As for `CC1=C[C@@H](CNC2CC2)[C@H](C(C)C)C[C@H]1Cc1nnc(-c2ccc(C)cc2)o1`, the Potency was 35.5 µM (active). For `CCOc1ccc(C(=O)N2C[C@@H](CO)[C@H](c3ccncc3)C2)cc1`, the Potency result was “inactive”. Same read-out and setting: under `COc1ccccc1Nc1ccnc(N2CCC(C(=O)NCc3cccc(Cl)c3)CC2)n1` stands “inactive”; under `COc1ccc(-c2cc3c(nc2-c2ccccc2)nc(C(=O)NCCN(C)C)n3C)cc1OC`, “inactive”. Consider `CCOc1ccccc1NC(=O)N1CCCN(C)c2ccccc21`, for which the Potency result was “inactive”.

As for `CCOc1ccc(CC(=O)N2CCC(C3CCN(C(=O)NC)CC3)C2)cc1` (configuration not stated), the activity change, negative = cytotoxicity was 6.55% [at 12.5 µM].

Turning to `O=C(NC[C@H]1OC[C@@H](NCc2ccccn2)[C@@H]1O)C1CCCC1`, the Potency entry was “inactive”. On the same count and under the same terms, under `CC(C)NC(=O)N1CC(Oc2ccc(-c3noc(-c4cccnc4)n3)cc2)C1` stands “inactive”. Take `O=C(NC1CCN(c2nc3ncccc3o2)CC1)c1ccc(Cl)nc1`: the Potency result was “inactive”. Regarding `O=C(c1ccc(F)cc1)N1CCC(C(=O)N2CCC(c3ccccc3)CC2)CC1`, the Potency result is “inactive”. `O[C@H]1[C@H](NCc2ccco2)[C@H]2CO[C@H](O2)[C@@H]1N1CCC(Cc2ccccc2)CC1`: the Potency result is “inactive”. Consider `O=C(Nc1ccc(C(F)(F)F)cc1)C1=NO[C@@H]2CN(CCc3ccccc3)C[C@H]12`, for which the Potency result is “inactive”. For the compound `CCNC(=O)N1CCCC1c1noc(CCC(=O)NC2CCCC2)n1` (configuration not stated), the Potency entry is “inactive”.

On to `COc1ccc(NC(=O)N[C@H]2[C@H](O)[C@@H](N3CCN(c4ccccc4)CC3)[C@@H]3OC[C@H]2O3)cc1`, for which the Potency result is “inactive”. With `Cc1ccc(NC(=O)CN2CC3CC(C2)[C@H]2CCCC(=O)N2C3)cc1` (some centres not stated), the Potency result is “inactive”.

Consider `CCCS(=O)(=O)c1ncc(Cl)c(C(=O)Nc2scc(-c3ccccc3)c2C(=O)OCC)n1`, for which the Potency result was “inactive”. `CC(C)c1nc(-c2ccc(OC3CCN(C(=O)CCc4nc5ccccc5[nH]4)C3)cc2)no1` (configuration not stated): the Potency entry is “inactive”.

With `COc1ccc(C(=O)N2C(C(=O)NCC(C)C)COC23CCN(C(=O)C2CCC2)CC3)cc1` (configuration not stated), the Potency entry was “inactive”. On to `O=C(c1ccc(F)cc1)N1CCN(c2cc(-c3ccc(F)cc3)[nH]n2)CC1`, for which the Potency entry is “inactive”. Same read-out and setting: under `Cc1ccc(CN2CCCN(Cc3ccncc3)C(c3ccccc3)CC(=O)NCC2)s1` (configuration not stated) stands “inactive”. Regarding `CCc1ccccc1NC(=O)N1CCCC(Cn2c(C)nc3cccnc32)C1` (configuration not stated), the Potency entry is “inactive”. Turning to `COc1cccc(CNC(=O)c2cc(-c3ccccc3)nc3c2cnn3C)c1`, the Potency entry is “inactive”. Same read-out and setting: under `CCOC(=O)C1CCCN(C(=O)C2CCc3nnc(CN[S+](C)(=O)[O-])n32)C1` (configuration not stated) stands “inactive”.

Regarding `C[C@@H](c1ccccc1)N(C)C(=O)c1cc(COc2cccc(F)c2)[nH]n1`, the Potency entry is “inactive”.

As to `Cc1nc(N(C)C)ncc1C(=O)NC(C(=O)O)c1c(C)n[nH]c1C` (configuration not stated), the Potency entry was “inactive”.
